Data on one compound can be found in PubChem BioAssay AID651994 (Sanford-Burnham Center for Chemical Genomics, 2013).

Hit rate of the full screen: of about 2,500 compounds, about 790 (32%) were called active.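 The calls were made as follows: active = mean cytotoxicity at 5 µM above about 25% (limit read from the data); inactive = the rest.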 The full list was thinned out, with actives kept by preference.

A short description of this assay: cell viability loss, Sufu-null reporter line – ATP luminescence, single concentration, cytotoxicity control for Gli-SUFU antagonist project, confirmation (AID 651994).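 Also: cells exposed to compound overnight for roughly 16 to 18 hours; plate controls were DMSO wells with cells for no effect and medium without cells for full effect.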 The conditions noted are these: Sufu-KO-LIGHT cells cytotoxicity, at 5 µM, stronger effect = higher value.
On to `CCOc1cccc(=NC2CCCCC2)c2c(C)[nH]c(C)c12`, for which the cytotoxicity is 32.3% (active).
